Source: PubChem BioAssay (NCATS)
Results filed as inconclusive are left out. A call without a number means that no potency is given here. Unmarked numbers belong to inactive results. Active and inactive are the calls of the source. Calls come from the whole dose curve; as a rule, active = well fitted curve in the direction sought with a large enough effect; inconclusive = small, poorly fitted or top-dose-only effect, or another doubt; inactive = no such curve, though single readings can be large; an effect the other way counts as inactive or inconclusive.

Tests used:
[1] = molecular target: ATP-dependent 6-phosphofructokinase (Trypanosoma brucei brucei) (UniProt O15648); assay: qHTS Assay to Find Inhibitors of T. brucei phosphofructokinase: hit validation (AID 492961);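 note: luminescence reports ADP formed as PFK phosphorylates fructose-6-phosphate with ATP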
Summary of the method: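 PFK 1.25 nM, F6P 0.5 mM, ATP 0.1 mM, MgCl2 5 mM, 0.1 M TEA pH 8.0, Tween20 0.01%, BSA 0.1%; 45 min RT. ADP-Glo two-step detection, luminescence. qHTS titration; curve fitting with curve-class categorization.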

[2] = molecular target: Luciferin 4-monooxygenase (Photinus pyralis) (UniProt P08659); assay: Biochemical firefly luciferase enzyme assay for NPC (AID 624030);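 note: purified P. pyralis luciferase at 10 nM with luciferin and ATP substrate; nearly all actives have a fitted effect of over 70% in size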
Summary of the method: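 Counter-screen for direct inhibition of the luciferase enzyme by approved-drug library compounds, run at 10 nM enzyme in 50 mM Tris acetate (final). Luminescence was read within 5 min of enzyme-buffer addition and normalized to PTC124 versus DMSO (0%).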

[3] = qHTS profiling for inhibitors of Plasmodium falciparum proliferation (AID 504749); note: potency is the fitted concentration of half-maximal effect; for all read-outs here: nearly all actives have a fitted effect of over 60% in size; conditions: P. falciparum in erythrocytes, SYBR Green DNA, 72 h; for activity, negative = inhibition: at 28.7 µM (top of the series)
Summary of the method: (§1)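 Fluorescence of SYBR Green-bound parasite DNA, read at 485/535 nm, served as the growth measure. Infected erythrocytes were cultured with compound 72 h; artemisinin (0.29 uM) and DMSO wells defined the normalization range.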

[4] = test system: ATS189; assay: as above; conditions: P. falciparum in erythrocytes, SYBR Green DNA, 72 h; series mostly up to 28.7 µM
Summary of the method: as §1

[5] = test system: C2A; assay: as above; conditions: P. falciparum in erythrocytes, SYBR Green DNA, 72 h; series mostly up to 28.7 µM
Summary of the method: as §1

[6] = test system: CP191; assay: as above; conditions: P. falciparum in erythrocytes, SYBR Green DNA, 72 h; series mostly up to 28.7 µM
Summary of the method: as §1

[7] = test system: CP192; assay: as above; conditions: P. falciparum in erythrocytes, SYBR Green DNA, 72 h; series mostly up to 28.7 µM
Summary of the method: as §1

[8] = test system: CP201; assay: as above; conditions: P. falciparum in erythrocytes, SYBR Green DNA, 72 h; series mostly up to 28.7 µM
Summary of the method: as §1

[9] = test system: CP215; assay: as above; conditions: P. falciparum in erythrocytes, SYBR Green DNA, 72 h; series mostly up to 28.7 µM
Summary of the method: as §1

[10] = test system: CP237; assay: as above; conditions: P. falciparum in erythrocytes, SYBR Green DNA, 72 h; series mostly up to 28.7 µM
Summary of the method: as §1

[11] = test system: CP238; assay: as above; conditions: P. falciparum in erythrocytes, SYBR Green DNA, 72 h; series mostly up to 28.7 µM
Summary of the method: as §1

[12] = test system: CP268; assay: as above; conditions: P. falciparum in erythrocytes, SYBR Green DNA, 72 h; series mostly up to 28.7 µM
Summary of the method: as §1

[13] = test system: CP269; assay: as above; conditions: P. falciparum in erythrocytes, SYBR Green DNA, 72 h; series mostly up to 28.7 µM
Summary of the method: as §1

[14] = test system: CP286; assay: as above; conditions: P. falciparum in erythrocytes, SYBR Green DNA, 72 h; series mostly up to 28.7 µM
Summary of the method: as §1

[15] = test system: CP325; assay: as above; conditions: P. falciparum in erythrocytes, SYBR Green DNA, 72 h; series mostly up to 28.7 µM
Summary of the method: as §1

[16] = test system: CP329; assay: as above; conditions: P. falciparum in erythrocytes, SYBR Green DNA, 72 h; series mostly up to 28.7 µM
Summary of the method: as §1

[17] = test system: ECU; assay: as above; conditions: P. falciparum in erythrocytes, SYBR Green DNA, 72 h; series mostly up to 28.7 µM
Summary of the method: as §1

[18] = test system: FAB9; assay: as above; conditions: P. falciparum in erythrocytes, SYBR Green DNA, 72 h; series mostly up to 28.7 µM
Summary of the method: as §1

[19] = test system: JCK; assay: as above; conditions: P. falciparum in erythrocytes, SYBR Green DNA, 72 h; series mostly up to 28.7 µM
Summary of the method: as §1

[20] = test system: PC49; assay: as above; conditions: P. falciparum in erythrocytes, SYBR Green DNA, 72 h; series mostly up to 28.7 µM
Summary of the method: as §1

Chain of Luciferin 4-monooxygenase (Photinus pyralis) (P08659 whole entry, looked up): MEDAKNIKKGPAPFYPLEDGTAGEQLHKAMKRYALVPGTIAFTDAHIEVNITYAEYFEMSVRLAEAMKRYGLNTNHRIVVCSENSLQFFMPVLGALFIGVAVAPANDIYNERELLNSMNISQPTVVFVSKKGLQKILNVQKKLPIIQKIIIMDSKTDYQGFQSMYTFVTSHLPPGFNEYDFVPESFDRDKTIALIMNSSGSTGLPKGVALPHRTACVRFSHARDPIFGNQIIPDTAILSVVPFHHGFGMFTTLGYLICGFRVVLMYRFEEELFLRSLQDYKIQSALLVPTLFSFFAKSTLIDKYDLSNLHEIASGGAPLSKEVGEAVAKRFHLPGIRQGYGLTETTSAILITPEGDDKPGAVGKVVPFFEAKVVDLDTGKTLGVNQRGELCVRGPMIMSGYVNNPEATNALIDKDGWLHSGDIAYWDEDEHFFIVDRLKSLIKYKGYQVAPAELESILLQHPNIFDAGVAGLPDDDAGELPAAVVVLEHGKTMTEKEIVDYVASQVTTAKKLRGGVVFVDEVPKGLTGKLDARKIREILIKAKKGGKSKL
Chain of ATP-dependent 6-phosphofructokinase (Trypanosoma brucei brucei) (O15648 whole entry, looked up): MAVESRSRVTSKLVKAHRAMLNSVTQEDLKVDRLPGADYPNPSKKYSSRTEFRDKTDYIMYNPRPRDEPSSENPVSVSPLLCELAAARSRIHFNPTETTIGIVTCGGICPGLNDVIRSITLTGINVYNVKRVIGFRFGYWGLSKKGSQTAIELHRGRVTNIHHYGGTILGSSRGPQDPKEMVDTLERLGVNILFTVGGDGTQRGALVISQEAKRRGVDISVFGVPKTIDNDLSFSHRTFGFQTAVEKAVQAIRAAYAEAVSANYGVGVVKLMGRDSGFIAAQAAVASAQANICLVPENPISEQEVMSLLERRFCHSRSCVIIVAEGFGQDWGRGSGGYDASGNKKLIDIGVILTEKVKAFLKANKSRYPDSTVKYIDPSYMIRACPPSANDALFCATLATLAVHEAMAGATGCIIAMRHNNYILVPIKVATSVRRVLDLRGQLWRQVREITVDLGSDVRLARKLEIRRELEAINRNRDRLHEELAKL

C[C@@H]1CC[C@H]2[C@@H](C)C(=O)O[C@@H]3OC4(C)CC[C@@H]1C32OO4 (stereo partly drawn)
outcome [1]: inactive | Potency [2]: inactive | Potency ([3]; parasite line A): 7.9 nM (active) | Potency ([3]; parasite line B): 7.1 nM (active) | Potency [4]: 8.9 nM (active) | Potency [5]: 11.2 nM (active) | Potency [6]: 7.1 nM (active) | Potency [7]: 16.9 nM (active) | Potency [8]: 30.1 nM (active) | Potency [9]: 13.5 nM (active) | Potency [10]: 10 nM (active) | Potency [11]: 10 nM (active) | Potency [12]: 13.5 nM (active) | Potency [13]: 10.7 nM (active) | Potency [14]: 7.1 nM (active) | Potency [15]: 15.1 nM (active) | Potency [16]: 15.1 nM (active) | Potency [17]: 5.6 nM (active) | Potency [18]: 7.9 nM (active)

C#CCN1CC(=O)N(COC(=O)[C@@H]2[C@@H](C=C(C)C)C2(C)C)C1=O
outcome [1]: inactive | Potency [2]: inactive | activity, negative = inhibition ([3]; parasite line A): 4.89% | activity, negative = inhibition ([3]; parasite line B): 10.9% | Potency [4]: inactive | Potency [5]: inactive | Potency [6]: inactive | Potency [7]: inactive | Potency [8]: inactive | Potency [10]: inactive | Potency [11]: inactive | Potency [12]: inactive | Potency [13]: inactive | Potency [14]: inactive | Potency [15]: inactive | Potency [16]: inactive | Potency [17]: inactive | Potency [18]: inactive | Potency [19]: inactive | Potency [20]: inactive

OCC(O)[C@H]1O[C@@H]2O[C@H](C(Cl)(Cl)Cl)O[C@@H]2[C@H]1O (stereo partly drawn)
outcome [1]: inactive | Potency [2]: inactive | activity, negative = inhibition ([3]; parasite line A): 8.92% | activity, negative = inhibition ([3]; parasite line B): 3.35% | Potency [4]: inactive | Potency [5]: inactive | Potency [6]: inactive | Potency [7]: inactive | Potency [8]: inactive | Potency [9]: inactive | Potency [10]: inactive | Potency [11]: inactive | Potency [12]: inactive | Potency [13]: inactive | Potency [14]: inactive | Potency [15]: inactive | Potency [16]: inactive | Potency [17]: inactive | Potency [18]: inactive | Potency [19]: inactive | Potency [20]: inactive

CC1OC(O[C@H]2C[C@@H](O)[C@]3(CO)[C@@H]4C(CC[C@]3(O)C2)[C@@]2(O)CC[C@H](C3=CC(=O)OC3)[C@@]2(C)C[C@H]4O)C(O)C(O)C1O (stereo partly drawn)
outcome [1]: inactive | Potency [2]: inactive | activity, negative = inhibition ([3]; parasite line A): -8.52% | activity, negative = inhibition ([3]; parasite line B): -0.0666% | Potency [4]: inactive | Potency [5]: inactive | Potency [6]: inactive | Potency [7]: inactive | Potency [8]: inactive | Potency [9]: inactive | Potency [10]: inactive | Potency [11]: inactive | Potency [12]: inactive | Potency [13]: inactive | Potency [14]: inactive | Potency [15]: inactive | Potency [16]: inactive | Potency [17]: inactive | Potency [18]: inactive | Potency [19]: inactive | Potency [20]: inactive

CCCN1CCCC2Cc3nc(N)ncc3CC21 (stereo not drawn)
outcome [1]: inactive | Potency [2]: inactive | activity, negative = inhibition ([3]; parasite line A): 2.28% | activity, negative = inhibition ([3]; parasite line B): 5.03% | Potency [4]: inactive | Potency [5]: inactive | Potency [6]: inactive | Potency [7]: inactive | Potency [8]: inactive | Potency [9]: inactive | Potency [10]: inactive | Potency [11]: inactive | Potency [12]: inactive | Potency [13]: inactive | Potency [14]: inactive | Potency [15]: inactive | Potency [16]: inactive | Potency [17]: inactive | Potency [18]: inactive | Potency [19]: inactive | Potency [20]: inactive

CCC(C)C1NC(=O)C(Cc2ccc(O)cc2)NC(=O)C(N)CSSCC(C(=O)N2CCCC2C(=O)NC(CC(C)C)C(=O)NCC(N)=O)NC(=O)C(CC(N)=O)NC(=O)C(CCC(N)=O)NC1=O (stereo not drawn)
outcome [1]: inactive

CNCC(=O)NC(CCCN=C(N)N)C(=O)NC(C(=O)NC(Cc1ccc(O)cc1)C(=O)NC(C(=O)NC(Cc1cnc[nH]1)C(=O)N1CCCC1C(=O)NC(C)C(=O)O)C(C)C)C(C)C (stereo not drawn)
outcome [1]: inactive

COC(C(=O)C(O)C(C)O)C1Cc2cc3cc(OC4CC(OC5CC(O)C(OC)C(C)O5)C(OC(C)=O)C(C)O4)c(C)c(O)c3c(O)c2C(=O)C1OC1CC(OC2CC(OC3CC(C)(O)C(OC(C)=O)C(C)O3)C(O)C(C)O2)C(O)C(C)O1 (stereo not drawn)
outcome [1]: inactive | Potency [2]: inactive | Potency ([3]; parasite line A): 708 nM (active) | Potency ([3]; parasite line B): 1410 nM (active) | Potency [4]: 1410 nM (active) | Potency [5]: 1780 nM (active) | Potency [6]: 1780 nM (active) | Potency [7]: 4260 nM (active) | Potency [8]: 15100 nM (active) | Potency [9]: 4260 nM (active) | Potency [10]: 89.1 nM (active) | Potency [11]: 1260 nM (active) | Potency [12]: 1900 nM (active) | Potency [13]: 1900 nM (active) | Potency [14]: 100 nM (active) | Potency [15]: 3380 nM (active) | Potency [16]: 3380 nM (active) | Potency [17]: 1000 nM (active) | Potency [18]: 2000 nM (active) | Potency [19]: 3980 nM (active) | Potency [20]: 2820 nM (active)

Nc1nc(O)c(-c2ccccc2)o1
outcome [1]: inactive | Potency [2]: inactive | activity, negative = inhibition ([3]; parasite line A): 12.1% | activity, negative = inhibition ([3]; parasite line B): 6.38% | Potency [4]: inactive | Potency [5]: inactive | Potency [6]: inactive | Potency [7]: inactive | Potency [8]: inactive | Potency [9]: inactive | Potency [10]: inactive | Potency [11]: inactive | Potency [12]: inactive | Potency [13]: inactive | Potency [14]: inactive | Potency [15]: inactive | Potency [16]: inactive | Potency [17]: inactive | Potency [18]: inactive | Potency [19]: inactive | Potency [20]: inactive

C=C1Nc2ccccc2C(=O)N1c1ccccc1C
outcome [1]: inactive | Potency [2]: inactive | activity, negative = inhibition ([3]; parasite line A): -20.1% | activity, negative = inhibition ([3]; parasite line B): -23.4% | Potency [4]: inactive | Potency [5]: inactive | Potency [6]: inactive | Potency [7]: inactive | Potency [8]: inactive | Potency [9]: inactive | Potency [10]: inactive | Potency [11]: inactive | Potency [12]: inactive | Potency [13]: inactive | Potency [14]: inactive | Potency [15]: inactive | Potency [16]: inactive | Potency [17]: inactive | Potency [18]: inactive | Potency [19]: inactive | Potency [20]: inactive

OC[C@@H](O)[C@H]1O[C@@H]2OC(C(Cl)(Cl)Cl)O[C@H]2[C@H]1O (stereo partly drawn)
outcome [1]: inactive | Potency [2]: inactive | activity, negative = inhibition ([3]; parasite line A): 8.29% | activity, negative = inhibition ([3]; parasite line B): 19.1% | Potency [4]: inactive | Potency [5]: inactive | Potency [6]: inactive | Potency [7]: inactive | Potency [8]: inactive | Potency [9]: inactive | Potency [10]: inactive | Potency [11]: inactive | Potency [12]: inactive | Potency [13]: inactive | Potency [14]: inactive | Potency [15]: inactive | Potency [16]: inactive | Potency [17]: inactive | Potency [18]: inactive | Potency [19]: inactive | Potency [20]: inactive
